Laboratory results reported in ChEMBL document CHEMBL3988442, “University of Dundee, Small-Polar-MMV Screening Library” (2021).
For part of these data: Measured potencies and affinities stand elsewhere.

What was measured:
Set-up in all cases: scale not given: direction of the effect not stated beside the values
[1] = molecular target: Protein translocase subunit SecA (Escherichia coli (strain K12)) (UniProt P10408); assay: Assay to Identify E. coli SecA ATPase Inhibitors; format: functional; details: 30 µM
[2] = molecular target: T1, Ubiquitin-activating enzyme e1, putative (Leishmania donovani (strain BPK282A1)) (UniProt E9BSI1); assay: Leishmania donovani Ubiquitin Activating Enzyme (LdE1); format: functional; details: 30 µM
T1 sequence (whole entry): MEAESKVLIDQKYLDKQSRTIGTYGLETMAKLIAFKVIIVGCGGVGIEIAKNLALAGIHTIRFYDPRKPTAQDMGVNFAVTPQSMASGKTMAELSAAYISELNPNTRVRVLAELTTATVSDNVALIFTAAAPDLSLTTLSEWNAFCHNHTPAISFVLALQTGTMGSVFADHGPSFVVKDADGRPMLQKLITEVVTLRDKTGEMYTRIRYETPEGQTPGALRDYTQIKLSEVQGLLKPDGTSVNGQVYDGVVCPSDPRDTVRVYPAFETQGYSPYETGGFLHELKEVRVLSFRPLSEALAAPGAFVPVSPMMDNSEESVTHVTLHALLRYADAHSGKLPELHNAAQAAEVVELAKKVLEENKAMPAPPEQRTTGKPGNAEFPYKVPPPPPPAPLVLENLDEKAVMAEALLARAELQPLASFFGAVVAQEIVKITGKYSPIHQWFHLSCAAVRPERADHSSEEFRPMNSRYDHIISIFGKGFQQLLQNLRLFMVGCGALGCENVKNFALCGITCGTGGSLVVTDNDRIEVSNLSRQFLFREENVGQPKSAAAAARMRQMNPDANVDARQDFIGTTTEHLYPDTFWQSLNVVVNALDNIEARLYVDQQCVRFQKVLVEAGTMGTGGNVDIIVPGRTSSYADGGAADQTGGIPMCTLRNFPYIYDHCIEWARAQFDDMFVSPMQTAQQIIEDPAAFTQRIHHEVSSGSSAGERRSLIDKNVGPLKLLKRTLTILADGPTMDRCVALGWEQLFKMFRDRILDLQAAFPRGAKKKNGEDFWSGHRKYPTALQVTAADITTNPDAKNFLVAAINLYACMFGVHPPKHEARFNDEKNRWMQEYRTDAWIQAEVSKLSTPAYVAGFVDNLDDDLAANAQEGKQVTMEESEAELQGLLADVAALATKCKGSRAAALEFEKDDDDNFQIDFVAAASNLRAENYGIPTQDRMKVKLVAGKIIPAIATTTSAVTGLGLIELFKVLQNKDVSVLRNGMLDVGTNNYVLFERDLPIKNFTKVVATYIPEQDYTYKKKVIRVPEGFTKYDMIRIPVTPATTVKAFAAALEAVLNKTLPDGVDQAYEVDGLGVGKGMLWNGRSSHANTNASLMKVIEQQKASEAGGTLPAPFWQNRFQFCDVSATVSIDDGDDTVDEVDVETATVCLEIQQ

[3] = molecular target: T2, Aspartate--tRNA(Asp/Asn) ligase (Mycobacterium tuberculosis (strain ATCC 25618 / H37Rv)) (UniProt P9WFW3); assay: Assay for Asp RNA synthetase-1 from Mycobacterium tuberculosis; format: functional; details: 30 µM; note: in the data most compounds retested in dose-response had high values
T2 sequence (whole entry): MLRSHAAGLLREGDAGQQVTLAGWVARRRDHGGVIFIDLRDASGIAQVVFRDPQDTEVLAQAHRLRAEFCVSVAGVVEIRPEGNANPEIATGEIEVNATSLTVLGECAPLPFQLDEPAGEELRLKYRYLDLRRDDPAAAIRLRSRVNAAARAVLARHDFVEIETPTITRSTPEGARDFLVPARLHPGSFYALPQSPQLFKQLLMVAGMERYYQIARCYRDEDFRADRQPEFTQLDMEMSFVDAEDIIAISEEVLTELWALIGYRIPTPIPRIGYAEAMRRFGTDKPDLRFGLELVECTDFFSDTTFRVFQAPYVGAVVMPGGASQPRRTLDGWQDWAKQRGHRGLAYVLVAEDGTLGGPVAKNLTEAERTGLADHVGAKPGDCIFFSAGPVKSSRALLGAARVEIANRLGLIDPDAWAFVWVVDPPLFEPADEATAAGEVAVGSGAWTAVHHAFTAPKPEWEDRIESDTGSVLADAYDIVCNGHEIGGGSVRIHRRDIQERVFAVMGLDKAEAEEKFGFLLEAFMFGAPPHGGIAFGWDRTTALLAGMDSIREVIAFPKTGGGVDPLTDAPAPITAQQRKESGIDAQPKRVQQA

[4] = molecular target: AMP-activated protein kinase, AMPK (Homo sapiens) (UniProt P54646+O43741+P54619+Q9UGJ0+Q9Y478+Q13131+Q9UGI9); assay: AMP-dependent Kinase enzyme assay. An in vitro enzyme assay that detects ADP turnover that is directly proportional to AMPK activity. This uses naive AMPK that is activated during the assay with MK-8722; format: functional; details: 30 µM
[5] = molecular target: Sialic acid-binding Ig-like lectin 9 (Homo sapiens) (UniProt Q9Y336); assay: Hs-Siglec9 ALPHAscreen SOP 20170721; details: 10 µM
[6] = system: Trypanosoma cruzi; assay: Trypanosoma cruzi phosphomannomutase and mannose-1-phosphate guanylyltransferase assay; format: functional; details: 10 µM
[7] = molecular target: T3, Arginase-2, mitochondrial (Homo sapiens) (UniProt P78540); assay: in vitro enzyme assay to detect the production of urea directly proportional to the activity of Arginase II; format: functional; details: 33.3 µM; note: in the data most compounds retested in dose-response had high values
T3 sequence (whole entry): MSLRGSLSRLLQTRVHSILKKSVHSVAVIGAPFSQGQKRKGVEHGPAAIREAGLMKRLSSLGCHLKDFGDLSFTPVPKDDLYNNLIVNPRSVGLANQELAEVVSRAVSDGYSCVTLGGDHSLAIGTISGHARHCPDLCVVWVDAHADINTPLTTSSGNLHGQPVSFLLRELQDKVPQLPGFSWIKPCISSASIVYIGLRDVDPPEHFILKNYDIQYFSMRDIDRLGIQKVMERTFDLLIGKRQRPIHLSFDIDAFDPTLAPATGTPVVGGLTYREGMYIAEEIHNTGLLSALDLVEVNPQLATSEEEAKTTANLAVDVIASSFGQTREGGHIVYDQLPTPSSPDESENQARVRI

[8] = molecular target: T4, Proteasome subunit beta (Trypanosoma cruzi) (UniProt O96673); assay: Trypanosoma cruzi proteasome chymotrypsin-like activity (TcProtChymo) assay.; note: in the data most compounds retested in dose-response had high values; format: functional; details: 9.37 µM
T4 sequence (whole entry): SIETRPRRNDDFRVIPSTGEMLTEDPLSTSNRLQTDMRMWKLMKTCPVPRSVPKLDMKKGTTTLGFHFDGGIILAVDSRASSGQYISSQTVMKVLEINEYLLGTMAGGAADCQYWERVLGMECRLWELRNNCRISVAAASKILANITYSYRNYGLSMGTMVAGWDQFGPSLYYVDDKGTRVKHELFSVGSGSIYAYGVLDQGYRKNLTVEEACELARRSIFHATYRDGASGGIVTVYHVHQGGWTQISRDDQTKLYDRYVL

[9] = species on record: Homo sapiens; assay: To identify inhibition of the IFN signalling (Jak-Stat) pathway via expression of an eGFP reporter gene under the control of an IFN-stimulated response element (ISRE) containing MxA promoter.; format: functional; details: 30 µM
[10] = molecular target: Shiga toxin 2 (Escherichia coli O157:H7) (UniProt P09385+P09386); assay: E. coli 0.157:H7 Shiga Toxin SOP - stx2 screening assay; format: functional; details: 30 µM
[11] = molecular target: T5, Tyrosyl-tRNA synthetase, putative (Trypanosoma cruzi (strain CL Brener)) (UniProt Q4DSP6); assay: Trypanosoma cruzi tyrosyl tRNA synthetase (TcYRS) _High Tyrosine SOP; format: functional; details: 30 µM; note: in the data most compounds retested in dose-response had high values
T5 sequence (whole entry): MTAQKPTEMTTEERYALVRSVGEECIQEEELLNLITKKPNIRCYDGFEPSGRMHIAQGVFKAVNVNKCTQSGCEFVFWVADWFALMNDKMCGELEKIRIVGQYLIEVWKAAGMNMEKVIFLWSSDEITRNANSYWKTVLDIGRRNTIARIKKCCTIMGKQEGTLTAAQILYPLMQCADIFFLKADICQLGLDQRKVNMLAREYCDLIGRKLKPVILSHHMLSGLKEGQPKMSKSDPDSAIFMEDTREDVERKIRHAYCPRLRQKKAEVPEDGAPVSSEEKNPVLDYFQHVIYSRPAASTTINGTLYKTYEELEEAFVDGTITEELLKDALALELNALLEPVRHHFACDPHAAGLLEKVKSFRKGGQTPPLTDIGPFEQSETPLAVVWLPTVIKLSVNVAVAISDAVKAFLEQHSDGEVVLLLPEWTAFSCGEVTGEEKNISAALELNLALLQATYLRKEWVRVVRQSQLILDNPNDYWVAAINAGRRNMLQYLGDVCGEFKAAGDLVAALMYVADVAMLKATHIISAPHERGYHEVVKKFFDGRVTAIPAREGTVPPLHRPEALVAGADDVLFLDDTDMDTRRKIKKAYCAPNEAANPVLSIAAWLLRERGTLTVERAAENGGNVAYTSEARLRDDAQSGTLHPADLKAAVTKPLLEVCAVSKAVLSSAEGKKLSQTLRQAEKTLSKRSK

[12] = molecular target: T5, Tyrosyl-tRNA synthetase, putative (Trypanosoma cruzi (strain CL Brener)); assay: Trypanosoma cruzi tyrosyl tRNA synthetase (TcYRS) SOP; format: functional; details: 30 µM
[13] = molecular target: Chromo domain-containing protein 1 (Saccharomyces cerevisiae (strain ATCC 204508 / S288c) (Baker's yeast)) (UniProt P32657); assay: ScCHD-1 Enzyme Inhibition Assay; format: functional; details: 30 µM; note: in the data most compounds retested in dose-response had high values
Chain of Chromo domain-containing protein 1 (Saccharomyces cerevisiae (strain ATCC 204508 / S288c) (Baker's yeast)) (P32657 whole entry, the tested form may be a part): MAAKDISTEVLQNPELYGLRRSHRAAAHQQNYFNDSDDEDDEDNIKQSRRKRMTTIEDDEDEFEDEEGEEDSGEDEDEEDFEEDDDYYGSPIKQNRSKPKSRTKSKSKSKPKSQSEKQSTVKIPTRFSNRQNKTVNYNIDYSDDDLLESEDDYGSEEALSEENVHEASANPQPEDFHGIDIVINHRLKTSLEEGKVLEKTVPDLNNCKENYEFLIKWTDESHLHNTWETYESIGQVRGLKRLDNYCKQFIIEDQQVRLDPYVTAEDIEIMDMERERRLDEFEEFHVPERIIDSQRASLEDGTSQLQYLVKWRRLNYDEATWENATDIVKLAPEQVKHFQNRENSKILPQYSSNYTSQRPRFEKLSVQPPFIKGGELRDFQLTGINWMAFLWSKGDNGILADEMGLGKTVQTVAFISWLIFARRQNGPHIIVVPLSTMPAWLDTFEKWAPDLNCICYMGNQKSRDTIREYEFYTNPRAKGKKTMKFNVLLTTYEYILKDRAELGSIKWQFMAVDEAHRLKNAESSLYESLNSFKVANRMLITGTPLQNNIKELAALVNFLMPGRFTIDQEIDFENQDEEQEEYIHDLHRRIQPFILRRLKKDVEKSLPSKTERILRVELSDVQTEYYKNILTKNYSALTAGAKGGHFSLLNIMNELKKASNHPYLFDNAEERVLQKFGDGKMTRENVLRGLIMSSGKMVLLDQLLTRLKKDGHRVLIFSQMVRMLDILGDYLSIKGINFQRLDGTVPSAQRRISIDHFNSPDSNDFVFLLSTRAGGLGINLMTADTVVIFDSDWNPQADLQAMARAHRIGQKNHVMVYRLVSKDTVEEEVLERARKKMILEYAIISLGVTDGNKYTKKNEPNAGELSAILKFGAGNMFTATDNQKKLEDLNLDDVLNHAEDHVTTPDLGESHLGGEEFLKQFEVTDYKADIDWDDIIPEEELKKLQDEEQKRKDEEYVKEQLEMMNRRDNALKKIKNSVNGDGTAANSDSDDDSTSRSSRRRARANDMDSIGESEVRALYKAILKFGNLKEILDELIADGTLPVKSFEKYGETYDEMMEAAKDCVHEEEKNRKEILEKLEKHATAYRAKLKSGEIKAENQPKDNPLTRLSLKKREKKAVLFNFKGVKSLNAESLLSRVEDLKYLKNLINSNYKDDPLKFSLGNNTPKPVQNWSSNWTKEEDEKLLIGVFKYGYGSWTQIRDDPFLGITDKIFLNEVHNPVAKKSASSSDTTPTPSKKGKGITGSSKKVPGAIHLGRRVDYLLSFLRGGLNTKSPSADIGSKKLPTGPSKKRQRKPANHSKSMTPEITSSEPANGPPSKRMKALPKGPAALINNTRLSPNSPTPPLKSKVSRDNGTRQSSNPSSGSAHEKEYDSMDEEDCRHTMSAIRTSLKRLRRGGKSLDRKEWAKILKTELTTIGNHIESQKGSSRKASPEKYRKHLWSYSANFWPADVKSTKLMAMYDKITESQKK

Chain of Protein translocase subunit SecA (Escherichia coli (strain K12)) (P10408 whole entry): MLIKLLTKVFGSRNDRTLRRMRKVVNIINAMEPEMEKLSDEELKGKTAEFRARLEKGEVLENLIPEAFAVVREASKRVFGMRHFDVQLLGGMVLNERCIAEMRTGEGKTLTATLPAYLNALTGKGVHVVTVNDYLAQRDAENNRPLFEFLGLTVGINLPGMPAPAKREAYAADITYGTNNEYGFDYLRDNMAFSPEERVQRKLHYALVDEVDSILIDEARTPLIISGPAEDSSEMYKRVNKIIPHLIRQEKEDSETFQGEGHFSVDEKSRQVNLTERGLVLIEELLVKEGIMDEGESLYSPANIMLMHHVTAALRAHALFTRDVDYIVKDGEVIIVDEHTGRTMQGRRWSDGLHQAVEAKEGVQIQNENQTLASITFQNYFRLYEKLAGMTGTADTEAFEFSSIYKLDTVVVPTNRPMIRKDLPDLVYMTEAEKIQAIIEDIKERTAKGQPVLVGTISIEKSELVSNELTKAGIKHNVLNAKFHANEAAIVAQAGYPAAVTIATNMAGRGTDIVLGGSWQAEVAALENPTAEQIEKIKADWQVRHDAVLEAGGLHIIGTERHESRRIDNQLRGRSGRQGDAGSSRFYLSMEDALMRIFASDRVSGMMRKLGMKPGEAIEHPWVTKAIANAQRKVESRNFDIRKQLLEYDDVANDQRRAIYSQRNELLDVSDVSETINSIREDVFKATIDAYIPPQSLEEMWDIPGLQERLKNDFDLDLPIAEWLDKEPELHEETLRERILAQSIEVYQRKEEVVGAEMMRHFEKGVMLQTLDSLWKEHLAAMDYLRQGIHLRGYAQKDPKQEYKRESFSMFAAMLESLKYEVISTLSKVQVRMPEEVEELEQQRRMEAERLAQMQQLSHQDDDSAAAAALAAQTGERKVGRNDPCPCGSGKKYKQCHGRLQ
Chain of Sialic acid-binding Ig-like lectin 9 (Homo sapiens) (Q9Y336 whole entry): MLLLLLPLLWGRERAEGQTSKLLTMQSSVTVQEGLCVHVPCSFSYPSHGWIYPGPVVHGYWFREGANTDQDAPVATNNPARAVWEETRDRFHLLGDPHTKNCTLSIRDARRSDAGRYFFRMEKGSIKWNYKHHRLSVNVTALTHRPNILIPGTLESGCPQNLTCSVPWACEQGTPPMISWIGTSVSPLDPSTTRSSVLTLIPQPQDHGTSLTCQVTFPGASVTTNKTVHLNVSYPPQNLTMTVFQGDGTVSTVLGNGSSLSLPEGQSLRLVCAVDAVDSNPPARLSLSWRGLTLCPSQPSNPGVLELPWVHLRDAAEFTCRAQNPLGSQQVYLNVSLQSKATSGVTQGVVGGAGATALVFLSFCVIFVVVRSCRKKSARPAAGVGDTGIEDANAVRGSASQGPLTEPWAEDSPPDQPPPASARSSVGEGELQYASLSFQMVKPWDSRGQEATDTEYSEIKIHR

Row | SMILES | Percent Effect [1] [%] | Percent Effect [2] [%] | Percent Effect [3] [%] | Percent Effect [4] [%] | Percent Effect [5] [%] | Percent Effect [6] [%] | Percent Effect [7] [%] | Percent Effect [8] [%] | Percent Effect [9] [%] | Percent Effect [10] [%] | Percent Effect [11] [%] | Percent Effect [12] [%] | Percent Effect [13] [%]
1 | O=C(c1cccnc1)N1C[C@@H]2CC[C@H](C1)N(Cc1ncc[nH]1)C2 | -1.65 | 16.4 | 2.47 | 9.09 | 6.45 | 5.88 | 5.91 | 11.4 | 7.79 | -0.806 | 7.53 | 15 | -3.77
2 | CC(C)(C)n1cc(C2=CCN(CCc3ccccc3)CC2)cn1 | 0.726 | 1.39 | -2.65 | -7.35 | -1.87 | 5.93 | 24.3 | 14.7 | 11.7 | -75.6 | 6.32 | 12.8 | -5.1
3 | Cc1cccc(C(=O)N2C[C@@H]3OCCN(C(C)C)[C@@H]3C2)n1 | -0.342 | 0 | 2.88 | 1.78 | 5.46 | 1.74 | -50 | 5.81 | -20.9 | -1.16 | -26 | 2.5 | 0.0349
